According to PubChem BioAssay (NCI):
Compounds without any hit were thinned out: in the full panel of roughly 83,000, 20% have a hit.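 Percent growth is the endpoint: 0 to 100 indicates growth inhibition (40 means 60% inhibition), 0 means no net growth, and negative values indicate cell death.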 Activity calls are given as the source filed them.

system: RPMI-8226 leukemia; assay: NCI-60 one-dose screen, 48 h (100 = growth as untreated, 0 = no growth, -100 = all killed); conditions: 10 µM unless noted
Protocol: Growth inhibition of the RPMI-8226 human tumor cell line is measured as a screen for anti-cancer activity. Cells are grown in 96 well plates and exposed to the test compound for 48 hours. Compounds are tested at a single concentration, which is 10^-5 M for most compounds. The reported endpoint is percent growth (GI% or GIPRCNT), where numbers from 0 - 100% represent growth inhibition, and numbers from -100% - 0 represent cell death. For example, a value of 40 represents 60% growth inhibition. A value of 0 means no net growth occurred over the course of the experiment. A value of -40 indicates 40% of cells at the beginning of the experiment died by the end of the experiment. A value of -100 means all cells are dead at the end of the experiment.
NCI-60 Human Tumor Cell Lines Screen was performed using the standard one-dose NCI protocol, which is described in more detail at https://dtp.cancer.gov/discovery_development/nci-60/default.htm.
Compounds with GIPRCNT values below 10 were considered active. Activity score was based on GIPRCNT using the following formula: […]
Score is 0 for GIPRCNT values of 100 or above, 50 for GIPRCNT values of 0, and 100 for GIPRCNT values of -100.

SMILES	growth
Nc1cccc2c1Oc1ccccc1O2	95.9% (inactive)
CCCC(C)(C)c1ccc2c(c1)OC(C)(C)[C@@H]1CC=C(C)C[C@@H]21	92.9% (inactive)
n1nc(-c2nonc2-c2nn[nH]n2)n[nH]1	96.5% (inactive)
C[C@@H]1CC[C@@H]2[C@@H]1[C@H](OC(=O)/C=C/C1CCCCC1)[C@]1(C3CCCCC3)C[C@@H](OC(=O)CO)[C@@]2(C)O1	25.3% (inactive)
ClCCN(CCCl)c1ccc(C=NCCc2c[nH]c3ccccc23)cc1	85.6% (inactive)
CC(C)OC(=S)[S-].[Au+].c1ccc([PH+](c2ccccc2)c2ccccc2)cc1	3.19% (active)
O=C(CCc1ccco1)NC1CCN(CC2(c3ccc(Cl)cc3)CCC2)CC1	-5.13% (active)
C[C@]12CC[C@H]3[C@@H](C[C@@H]4N=C(c5ccc(O)cc5)S[C@@]45C[C@H](O)CC[C@]35C)[C@@H]1CC[C@@H]2O	-36.9% (active)
O=CC(Br)C(Br)c1ccccc1 (stereo not given)	89% (inactive)
CNC(=O)Oc1cccc(N(C)C)c1	101% (inactive)
O=c1[nH]c2cc(Cl)ccc2n1C1CCN(CCCC(c2ccc(F)cc2)c2ccc(F)cc2)CC1	-52.8% (active)
Nc1c(Br)cc([N+](=O)[O-])cc1[N+](=O)[O-]	105% (inactive)
CCC(CC)(c1ccccc1)C(OC(N)=O)c1ccccc1 (stereo not given)	79.7% (inactive)
CN1C(=O)NC(=O)C(N=Nc2ccc(Cl)cc2)C1=O (stereo not given)	96.1% (inactive)
Cc1ccc(C(=O)C2CN(C)CCC2(O)c2ccc(C)cc2)cc1 (stereo not given)	99.9% (inactive)
CC(=O)C1CCC2C3CC=C4CC(OC(=O)Cc5ccc(N(CCCl)CCCl)cc5)CCC4(C)C3CCC12C (stereo not given)	73.2% (inactive)
CCC[CH2][Sn]([CH2]CCC)([CH2]CCC)[O]C(=O)CC	-31% (active)
COc1cc(CNCCc2ccc(Cl)cc2)cc(OC)c1O	42.4% (inactive)
O=C(NCc1ccc([N+](=O)[O-])cc1)Nc1ccc(S(=O)(=O)F)cc1	68.9% (inactive)
CN1CCN(C(=O)COc2ccc(/C=C3\CC4C5CC=C6CC(Cl)CCC6(C)C5CCC4(C)C3=O)cc2)CC1 (stereo not given)	53.5% (inactive)

SMILES	growth
NS(=O)(=O)c1nc[nH]c1[N+](=O)[O-]	101% (inactive)
CC[C@@H](C)/C=C(C)/C=C/C(=O)c1c(O)c(-c2ccc(O)cc2)cn(O)c1=O	22.5% (inactive)
CNC(=O)Oc1ccccc1	96.4% (inactive)
CC(=O)O[C@H]1C[C@H](O[C@H]2[C@@H](O)C[C@H](O[C@H]3[C@@H](O)C[C@H](O[C@H]4CC[C@@]5(C)C(CCC6C5C[C@@H](O)[C@]5(C)[C@@H](C7=CC(=O)OC7)CC[C@]65O)C4)O[C@@H]3C)O[C@@H]2C)O[C@H](C)[C@H]1O[C@@H]1O[C@H](CO)[C@@H](O)[C@H](O)[C@H]1O (stereo not given in full)	-0.309% (active)
O=C(Nc1ccc(S(=O)(=O)F)cc1)Oc1ccccc1	92.3% (inactive)
Oc1ccc(O)c2c1C1(Cl)C(Cl)=C(Cl)C2(Cl)C1(Cl)Cl	64% (inactive)
Cc1cc(N(CCCl)CCCl)ccc1C=Nc1ccc2ccccc2c1	78.8% (inactive)
COc1ccc(OC)c(/C=C(/C)[N+](=O)[O-])c1	-21.9% (active)
COc1cc(C2CC(=O)Nc3nc(N)[se]c32)cc(OC)c1OC (stereo not given)	101% (inactive)
C/C(=C\c1cc(C(F)(F)F)n(-c2ccc(N)cc2)n1)[C@@H]1C[C@@H]2O[C@]2(C)CCC[C@H](C)[C@H](O)[C@@H](C)C(=O)C(C)(C)[C@@H](O)CC(=O)O1	3.83% (active)
Nc1ccc([N+](=O)[O-])c2c1Oc1ccccc1O2	105% (inactive)
O=[N+]([O-])c1ccccc1N1CCNCC1	118% (inactive)
O=C(c1cccs1)C1NO[N+]([O-])=C1c1cccs1 (stereo not given)	14.1% (inactive)
CC(C)[C@]12O[C@H]1[C@@H]1O[C@]13[C@]1(O[C@H]1C[C@H]1C4=C(CC[C@@]13C)C(=O)OC4)[C@@H]2OC(=O)OC(C)(C)C	20.6% (inactive)
CC(C)N=C(NC(C)C)N1CC1	121% (inactive)
CCOc1cc(C=C(C#N)C#N)cc(Br)c1O	105% (inactive)
CC(C)C1c2ccc(O)cc2Oc2nc(N)c(C#N)c(N)c21 (stereo not given)	89.4% (inactive)
CCOP(=O)(OCC)Oc1ccc(Sc2ccc(OP(=O)(OCC)OCC)cc2)cc1	90% (inactive)
CO[C@@H](c1ccccc1Cl)[C@H](C)OC(N)=O	110% (inactive)
COc1cc(C2CC(=O)Nc3nc(N)[se]c32)c(OC)c2c1OCO2 (stereo not given)	119% (inactive)
